# Results: PubChem BioAssay (NCATS)
# Inconclusive results are not listed. Active and inactive are the calls of the source. The call rests on the fitted dose curve; in most records, active means well fitted activation curve with a large enough effect; inconclusive means small, poorly fitted or top-dose-only effect; inactive means flat fitted curve, though single readings scatter.
# Assay: Cellular Toxicity (caspase-3) Jurkat (AID 655);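 further: cells exposed to compound for 16 h at 37 °C before reading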
# Details: Jurkat caspase-3 activation, luminescence; caspase-3 activation: at 92.2 µM (top of the series), DMSO = 0%, tamoxifen = 100%
# From the text: NIH Chemical Genomics Center [NCGC]
# NIH Molecular Libraries Screening Centers Network [MLSCN]
# National Institutes of Environmental Health Sciences [NIEHS]
# National Toxicology Program [NTP]
# We have developed a 1536-well cell-based assay for quantitative high throughput screening (qHTS) against a number of cell lines to determine in vitro caspase 3/7 of small molecules. This particular assay uses the Jurkat cell line which is derived from human T cell leukemia.
# NCGC Assay Protocol Summary:
# The Caspase-Glo 3/7 assay (Promega) is a homogeneous method to measure caspase-3 and caspase-7 activities in cultured cells. The quantitation of caspase 3/7 activity is based on the cleavage of a peptide-aminoluciferin substrate. After caspase cleaves the substrate the free aminoluciferin is liberated and serves as the substrate of luciferase, which generates the light. The luminescent signal is proportional to amount of caspase 3/7 activity present.
# Using the Caspase-Glo 3/7 assay, the amount of caspase 3/7 activity was measured in the Jurkat cell line with complete culture medium following compound treatment for 16 hours. The assay was performed in opaque white 1536-well plates. In the screen, tamoxifen and doxorubicin were used as positive controls. Library compounds were measured for their ability to cause the activation of caspase 3/7 in the cell line, as reflected by an increase in luminescence signal, in a concentration-dependent manner. Data were normalized to the controls for basal activity (DMSO only) and 100% stimulation (100 uM tamoxifen). AC50 values were determined from concentration-response data modeled with the standard Hill equation.
# qHTS protocol for caspase 3/7 assay in Jurkat cells
# [Step] [Parameter] [Value] [Description]
# 1. Reagent; 5 uL; 5000 Jurkat cells/well
# 3. Controls; 23 nL; Tamoxifen 0.23 uM to 100 uM & Doxorubicin 7.0 pM to 100 uM
# 4. Time; 16 hr; 37 °C incubation
# 5. Reagent; 5 uL; Caspase-Glo 3/7 reagent
# 6. Time; 20 min; Room Temperature
# 7. Detection; Luminescence; Viewlux plate reader
# Keywords: caspase 3/7, apoptosis, Jurkat cell line, luminescence, NTPHTS, NTPHTS_NCGC, NIEHS, EPA, DSSTox, MLSMR, MLSCN, NIH Roadmap, qHTS, NCGC
# Potency means the concentration at half of the fitted maximal effect.
SMILES,caspase-3 activation,Potency
c1ccc(COCc2ccccc2)cc1,0.791% (inactive),
Nc1cnn([C@@H]2O[C@H](CO)[C@@H](O)[C@H]2O)c(=O)n1,11.9% (inactive),
O=C(Cl)c1ccc([N+](=O)[O-])cc1,0.223% (inactive),
Nc1ccc2c(c1)C(=O)c1ccccc1C2=O,-9.35% (inactive),
OCC(CO)(CBr)CBr,-1.13% (inactive),
Cc1cc(-c2ccc(N=Nc3cc(S(=O)(=O)O)c4ccccc4c3N)c(C)c2)ccc1N=Nc1cc(S(=O)(=O)O)c2ccccc2c1N,-3.32% (inactive),
Cc1ccc(O)c(N)c1,-1.78% (inactive),
CCCCOC(=O)COc1ccc(Cl)cc1Cl,2.6% (inactive),
COc1cc(-c2ccc(N=C=O)c(OC)c2)ccc1N=C=O,1.29% (inactive),
O=C1c2ccccc2C(=O)C1(O)O,,31.6 µM (active)
c1ccncc1,0.447% (inactive),
CCC(Cl)CC(Cl)C(Cl)C(Cl)C(Cl)C(C)Cl (stereo not given),2.38% (inactive),
Nc1ccccc1O,,25.1 µM (active)
CC(C)S,0.127% (inactive),
O=[N+]([O-])c1ccccc1Nc1ccccc1,-0.168% (inactive),
Oc1cc2c(cc1O)[C@H]1c3ccc(O)c(O)c3OC[C@@]1(O)C2,13.6% (inactive),
C/C=C/C=C/C=O,-5.5% (inactive),
c1ccc2c(c1)ccc1ccccc12,-0.38% (inactive),
O=[N+]([O-])c1cccc(I)c1,0.966% (inactive),
CCCC(=O)OC(=O)CCC,-0.515% (inactive),

SMILES,caspase-3 activation,Potency
CCOC(=O)C1OC1c1ccccc1 (stereo not given),-0.314% (inactive),
N=C1C=CC(=C(c2ccc(N)cc2)c2ccc(N)cc2)C=C1,9.79% (inactive),
O=C(O)c1cc(N=Nc2ccc([N+](=O)[O-])cc2)ccc1O,-9.75% (inactive),
Nc1ccc(N)c(Cl)c1,19.3% (inactive),
CC(=O)OC1CC(C)OC(C)O1 (stereo not given),0.402% (inactive),
C=CC(C)(O)CCCC(C)CCCC(C)CCCC(C)C (stereo not given),0.373% (inactive),
O=[N+]([O-])c1ccc(F)cc1F,-1.81% (inactive),
Cc1cc2nc(N)sc2cc1C,-10.7% (inactive),
OCC(CBr)(CBr)CBr,-1.76% (inactive),
C/C(Cl)=C/CCl,-0.535% (inactive),
CC(C)COC(=O)COc1cc(Cl)c(Cl)cc1Cl,-0.414% (inactive),
CC(CCC(=O)O)(c1ccc(O)cc1)c1ccc(O)cc1,-1.16% (inactive),
c1cc2c3c(c1)ccc1cccc(c13)C2,0.957% (inactive),
O=C(OCc1ccccc1)c1ccccc1O,-0.303% (inactive),
Cc1ccc(C(=O)O)cc1[N+](=O)[O-],-0.0625% (inactive),
C=CC1CO1 (stereo not given),1.46% (inactive),
CCCCC(CC)COCCCN (stereo not given),-0.0969% (inactive),
CCCCC(CC)COC(=O)COc1ccc(Cl)cc1Cl (stereo not given),-0.418% (inactive),
Oc1ccc2c(c1)OCO2,-1.46% (inactive),
Cc1cccnc1,2.31% (inactive),
